Data from the supplement of paper PMC10849652.
Targets with a hit are over-represented here; the source holds about 7,900 in all. About 0.6% of all pairs of compound and target were hits.

Assays:
Assay in all cases: log2 fold change, soluble protein after heating vs DMSO (PISA); higher = thermal stabilisation; K562 cells, 10 uM, 30 min; active = over 0.2 and 3.5 SD of the protein, either way, in both replicates (recomputed)
bafetinib = compound: Cc1ccc(NC(=O)c2ccc(CN3CC[C@H](N(C)C)C3)c(C(F)(F)F)c2)cc1Nc1nccc(-c2cncnc2)n1 [bafetinib]
In short: (§1)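 K562 cells at 2×10^6 cells/mL were given 10 μM compound for 30 min. Aliquots then went through 3 min of heating across 48°C-58°C, were pooled, and were extracted in PBS with 0.5% NP-40 at 4°C, and the supernatant after 21,000xg for 90 min was quantified by TMTpro 16plex LC-MS/MS with channel sums equalised. Thermal stability relative to control samples, from duplicates, is given as log2 fold change.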

[1] = compound: Cc1cccc(CC(=O)N2CCc3c2ccc(-c2cn(C)c4ncnc(N)c24)c3F)n1
In short: as §1

dasatinib = compound: Cc1nc(Nc2ncc(C(=O)Nc3c(C)cccc3Cl)s2)cc(N2CCN(CCO)CC2)n1 [dasatinib]
In short: as §1

[2] = compound: Cn1cc(-c2ccc3c(c2)CCN3C(=O)Cc2cccc(C(F)(F)F)c2)c2c(N)ncnc21
In short: as §1

[3] = compound: Cn1cc(-c2ccc3nnc(C(F)(F)c4ccc5ncccc5c4)n3n2)cn1
In short: as §1

tipifarnib = compound: Cn1cncc1[C@@](N)(c1ccc(Cl)cc1)c1ccc2c(c1)c(-c1cccc(Cl)c1)cc(=O)n2C [tipifarnib]
In short: as §1

mubritinib = compound: FC(F)(F)c1ccc(/C=C/c2nc(COc3ccc(CCCCn4ccnn4)cc3)co2)cc1 [mubritinib]
In short: as §1

[4] = compound: NC(=O)c1cnc(N[C@@H]2CCCC[C@@H]2N)nc1Nc1cccc(-n2nccn2)c1
In short: as §1

[5] = compound: NC1(c2ccc(-c3nc4ccn5c(=O)[nH]nc5c4cc3-c3ccccc3)cc2)CCC1
In short: as §1

[6] = compound: NCC(=O)Nc1ccc(-n2nc(C(F)(F)F)cc2-c2ccc3c(ccc4ccccc43)c2)cc1
In short: as §1

vorinostat = compound: O=C(CCCCCCC(=O)Nc1ccccc1)NO [vorinostat]
In short: as §1

citarinostat = compound: O=C(CCCCCCNC(=O)c1cnc(N(c2ccccc2)c2ccccc2Cl)nc1)NO [citarinostat]
In short: as §1

silmitasertib = compound: O=C(O)c1ccc2c(c1)nc(Nc1cccc(Cl)c1)c1ccncc12 [silmitasertib]
In short: as §1

[7] = compound: O=C1NC(=O)C(c2cnc3ccccn23)=C1c1cn2c3c(cc(F)cc13)CN(C(=O)N1CCCCC1)CC2
In short: as §1

[8] = compound: c1cc(OCCN2CCCCC2)cc(-c2n[nH]c3ccc(-c4nnc[nH]4)cc23)c1
In short: as §1

nilotinib = compound: Cc1cn(-c2cc(NC(=O)c3ccc(C)c(Nc4nccc(-c5cccnc5)n4)c3)cc(C(F)(F)F)c2)cn1 [nilotinib]
In short: as §1

[9] = compound: Cc1nc(Nc2n[nH]c3c2CN(C(=O)N[C@H](CN(C)C)c2ccccc2)C3(C)C)c2sccc2n1
In short: as §1

[10] = compound: Cc1ncc(-c2ccnc(Nc3ccc(S(C)(=O)=O)cc3)n2)n1C(C)C
In short: as §1

[11] = compound: NC(=O)Nc1cc(-c2cccc(F)c2)sc1C(=O)N[C@H]1CCCNC1
In short: as §1

entinostat = compound: Nc1ccccc1NC(=O)c1ccc(CNC(=O)OCc2cccnc2)cc1 [entinostat]
In short: as §1

Measured: log2 fold change

PIGH (UniProt Q14442)
Sequence of UniProt Q14442 (Q14442 whole entry, looked up): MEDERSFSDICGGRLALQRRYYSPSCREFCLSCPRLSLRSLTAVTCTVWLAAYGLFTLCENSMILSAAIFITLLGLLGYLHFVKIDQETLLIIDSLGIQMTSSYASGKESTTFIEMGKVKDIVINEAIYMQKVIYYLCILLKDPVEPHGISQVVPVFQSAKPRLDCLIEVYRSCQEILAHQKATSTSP
inactive: bafetinib -0.037 | [1] -0.01 | dasatinib -0.053 | [2] 0.099 | [3] 0.009 | tipifarnib 0.056 | mubritinib 0.04 | [4] -0.021 | [5] -0.087 | [6] -0.021 | vorinostat 0.18 | citarinostat 0.031 | silmitasertib 0.093 | [7] -0.128 | [8] -0.05

POLR3D (UniProt P05423)
Sequence of UniProt P05423 (P05423 whole entry, looked up): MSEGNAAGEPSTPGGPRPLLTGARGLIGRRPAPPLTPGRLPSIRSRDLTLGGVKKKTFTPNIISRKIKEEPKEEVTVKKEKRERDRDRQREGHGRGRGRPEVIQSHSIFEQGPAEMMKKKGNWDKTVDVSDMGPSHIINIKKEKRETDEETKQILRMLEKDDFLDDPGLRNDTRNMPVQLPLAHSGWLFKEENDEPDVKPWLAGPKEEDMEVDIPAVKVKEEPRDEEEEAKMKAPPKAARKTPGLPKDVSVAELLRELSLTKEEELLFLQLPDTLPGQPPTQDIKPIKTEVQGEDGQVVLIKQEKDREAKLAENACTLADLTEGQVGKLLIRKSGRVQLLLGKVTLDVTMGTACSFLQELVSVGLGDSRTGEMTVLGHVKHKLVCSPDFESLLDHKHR
active: [4] 1.51
inactive: bafetinib -0.052 | [1] 0.044 | nilotinib 0.023 | [9] -0.125 | dasatinib 1.17 | [10] 0.057 | [2] -0.082 | [3] 0.046 | tipifarnib 0.018 | mubritinib -0.072 | [11] -0.061 | [5] -0.115 | [6] -0.028 | entinostat 0.03 | vorinostat 0.158 | silmitasertib 0.078 | [7] 0.032

PTTG1IP (UniProt P53801)
Sequence of UniProt P53801 (P53801 whole entry, looked up): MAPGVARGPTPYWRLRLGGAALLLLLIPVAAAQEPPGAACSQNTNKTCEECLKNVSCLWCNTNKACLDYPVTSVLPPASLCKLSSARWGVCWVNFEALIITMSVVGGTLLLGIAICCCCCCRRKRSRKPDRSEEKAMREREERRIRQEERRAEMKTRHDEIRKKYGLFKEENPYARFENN
inactive: bafetinib -0.105 | [1] -0.053 | nilotinib -0.061 | [9] 0.054 | dasatinib -0.002 | [10] -0.099 | [2] 0.036 | tipifarnib 0.036 | mubritinib -0.012 | [11] -0.033 | [4] 0.026 | [5] -0.222 | [6] 0.065 | entinostat 0.12 | vorinostat -0.077 | citarinostat -0.017 | silmitasertib 0.083 | [7] 0.017 | [8] 0.07

PYGB (UniProt P11216)
Sequence of UniProt P11216 (P11216 whole entry, looked up): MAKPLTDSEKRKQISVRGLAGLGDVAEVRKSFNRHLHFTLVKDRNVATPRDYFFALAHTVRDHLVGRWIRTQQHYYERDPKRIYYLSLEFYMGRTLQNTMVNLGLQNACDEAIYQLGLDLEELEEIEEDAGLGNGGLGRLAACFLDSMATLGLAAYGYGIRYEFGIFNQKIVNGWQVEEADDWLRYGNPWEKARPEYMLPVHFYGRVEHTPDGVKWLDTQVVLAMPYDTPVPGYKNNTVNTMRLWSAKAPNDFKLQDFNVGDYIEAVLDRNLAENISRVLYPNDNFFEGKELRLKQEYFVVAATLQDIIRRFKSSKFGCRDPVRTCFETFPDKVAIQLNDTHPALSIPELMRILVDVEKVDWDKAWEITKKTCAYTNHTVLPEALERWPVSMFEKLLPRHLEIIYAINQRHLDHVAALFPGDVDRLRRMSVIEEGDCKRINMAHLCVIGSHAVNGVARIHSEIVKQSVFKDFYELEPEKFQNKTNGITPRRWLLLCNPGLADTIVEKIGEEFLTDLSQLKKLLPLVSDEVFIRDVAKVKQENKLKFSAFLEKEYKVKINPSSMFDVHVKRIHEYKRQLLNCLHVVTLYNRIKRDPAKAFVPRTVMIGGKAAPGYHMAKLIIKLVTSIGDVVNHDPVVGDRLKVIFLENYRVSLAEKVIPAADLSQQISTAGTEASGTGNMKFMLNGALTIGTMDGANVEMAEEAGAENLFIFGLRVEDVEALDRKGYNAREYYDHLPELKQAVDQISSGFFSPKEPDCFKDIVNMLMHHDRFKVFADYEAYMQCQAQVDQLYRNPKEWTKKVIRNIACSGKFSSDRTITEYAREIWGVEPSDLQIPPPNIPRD
active: bafetinib -0.317 | nilotinib -0.358
inactive: [1] 0 | [9] 0.02 | dasatinib -0.042 | [10] -0.032 | [2] 0.026 | [3] -0.007 | tipifarnib 0.035 | mubritinib 0.014 | [11] 0.209 | [4] -0.077 | [5] -0.018 | [6] -0.041 | entinostat -0.003 | vorinostat 0.063 | citarinostat 0.033 | silmitasertib -0.005 | [7] -0.105 | [8] -0.105

PPP1R12C (UniProt Q9BZL4)
inactive: bafetinib -0.085 | nilotinib 0.069 | [9] -0.26 | dasatinib -0.065 | [10] -0.213 | [3] -0.018 | tipifarnib -0.219 | mubritinib -0.118 | [11] -0.151 | [5] -0.031 | [6] -0.022 | entinostat 0.072 | vorinostat 0.487 | citarinostat -0.008 | silmitasertib 0.122 | [7] -0.073 | [8] -0.278
active: [1] 0.612

PARP16 isoform 3 (UniProt Q8N5Y8)
Sequence of UniProt Q8N5Y8 (Q8N5Y8 whole entry, looked up): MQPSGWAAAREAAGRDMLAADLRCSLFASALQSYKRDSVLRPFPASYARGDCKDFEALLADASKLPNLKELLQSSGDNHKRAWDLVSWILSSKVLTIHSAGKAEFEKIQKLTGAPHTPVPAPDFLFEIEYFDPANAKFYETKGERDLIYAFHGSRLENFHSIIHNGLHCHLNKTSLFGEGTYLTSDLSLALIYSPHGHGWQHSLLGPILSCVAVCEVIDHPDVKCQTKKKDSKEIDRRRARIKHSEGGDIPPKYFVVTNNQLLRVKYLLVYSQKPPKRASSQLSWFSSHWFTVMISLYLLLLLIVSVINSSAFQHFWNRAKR
inactive: bafetinib 0.096 | [1] -0.005 | nilotinib -0.034 | [9] -0.019 | dasatinib -0.009 | [10] 0.053 | [2] 0.011 | tipifarnib -0.092 | mubritinib 0.089 | [11] 0.116 | [4] 0.077 | [5] 0.239 | [6] -0.036 | entinostat 0.053 | vorinostat 0.117 | citarinostat 0.006 | silmitasertib -0.197 | [7] -0.022 | [8] -0.065

PI4K2B (UniProt Q8TCG2)
inactive: bafetinib -0.084 | [1] 0 | nilotinib 0.124 | [9] -0.052 | dasatinib -0.101 | [10] -0.167 | [2] 0.11 | [3] 0.146 | mubritinib 0.053 | [11] 0.092 | [5] -0.08 | [6] -0.069 | entinostat 0.066 | vorinostat -0.021 | citarinostat 0.075 | silmitasertib 0.051 | [8] 0.111
active: [4] 0.704

POLR2E (UniProt P19388)
inactive: bafetinib 0.055 | [1] -0.03 | nilotinib -0.007 | [9] 0.112 | dasatinib 0.025 | [10] 0.306 | [2] -0.056 | [3] 0.005 | tipifarnib -0.088 | mubritinib 0.023 | [4] 0 | [5] -0.021 | [6] -0.02 | vorinostat -0.115 | citarinostat -0.001 | silmitasertib 0.134 | [7] 0.117 | [8] -0.088

PTPN12 (UniProt Q05209)
Sequence of UniProt Q05209 (Q05209 whole entry, looked up): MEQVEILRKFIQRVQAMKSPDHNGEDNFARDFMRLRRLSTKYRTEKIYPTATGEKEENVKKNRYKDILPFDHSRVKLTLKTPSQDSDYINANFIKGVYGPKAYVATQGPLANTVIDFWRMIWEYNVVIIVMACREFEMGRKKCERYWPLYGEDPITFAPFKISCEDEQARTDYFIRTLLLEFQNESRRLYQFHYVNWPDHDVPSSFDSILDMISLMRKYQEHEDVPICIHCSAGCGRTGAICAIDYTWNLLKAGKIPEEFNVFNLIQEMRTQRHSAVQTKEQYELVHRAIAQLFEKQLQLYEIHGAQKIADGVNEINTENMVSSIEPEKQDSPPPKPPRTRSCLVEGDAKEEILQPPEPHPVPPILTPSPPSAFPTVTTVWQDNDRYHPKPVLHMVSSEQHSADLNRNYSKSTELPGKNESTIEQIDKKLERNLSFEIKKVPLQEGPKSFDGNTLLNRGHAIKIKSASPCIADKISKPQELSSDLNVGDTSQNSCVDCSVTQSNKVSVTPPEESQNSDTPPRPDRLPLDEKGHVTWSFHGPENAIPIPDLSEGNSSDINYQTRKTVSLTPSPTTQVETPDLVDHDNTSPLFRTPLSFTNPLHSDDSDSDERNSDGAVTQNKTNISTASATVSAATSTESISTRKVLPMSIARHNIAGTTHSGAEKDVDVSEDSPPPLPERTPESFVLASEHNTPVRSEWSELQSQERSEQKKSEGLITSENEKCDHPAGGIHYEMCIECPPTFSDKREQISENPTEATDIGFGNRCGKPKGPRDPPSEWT
inactive: bafetinib -0.052 | [1] 0.008 | nilotinib -0.022 | [9] -0.122 | dasatinib -0.059 | [10] 0.074 | [2] -0.116 | [3] -0.086 | tipifarnib -0.081 | mubritinib 0.021 | [11] 0.037 | [4] -0.023 | [5] -0.1 | [6] -0.012 | entinostat 0.038 | vorinostat -0.01 | citarinostat 0.019 | silmitasertib 0.163 | [7] 0.014 | [8] -0.015

PCF11 (UniProt O94913)
inactive: bafetinib -0.099 | [1] 0.078 | [2] -0.095 | [3] 0.007 | tipifarnib 0.168 | mubritinib 0.179 | [4] -0.047 | [5] -0.333 | [6] -0.179 | vorinostat -0.04 | citarinostat 0.001 | silmitasertib -0.113 | [8] 0.112

PDPK1 (UniProt O15530)
Sequence of UniProt O15530 (O15530 whole entry, looked up): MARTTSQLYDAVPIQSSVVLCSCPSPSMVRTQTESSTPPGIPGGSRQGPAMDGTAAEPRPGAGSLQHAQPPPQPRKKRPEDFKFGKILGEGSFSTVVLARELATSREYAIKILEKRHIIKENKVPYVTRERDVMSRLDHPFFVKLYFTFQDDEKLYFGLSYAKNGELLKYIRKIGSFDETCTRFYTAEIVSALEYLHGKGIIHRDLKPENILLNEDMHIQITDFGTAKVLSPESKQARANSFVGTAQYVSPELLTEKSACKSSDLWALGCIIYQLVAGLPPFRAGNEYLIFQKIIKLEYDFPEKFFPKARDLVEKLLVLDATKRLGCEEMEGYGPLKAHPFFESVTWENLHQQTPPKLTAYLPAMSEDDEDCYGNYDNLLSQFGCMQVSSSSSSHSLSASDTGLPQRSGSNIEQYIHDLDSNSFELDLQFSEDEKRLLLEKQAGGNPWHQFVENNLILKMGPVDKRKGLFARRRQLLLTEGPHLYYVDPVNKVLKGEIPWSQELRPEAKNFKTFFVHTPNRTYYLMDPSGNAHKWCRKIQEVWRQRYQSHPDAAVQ
inactive: bafetinib -0.06 | [1] 0.051 | nilotinib -0.104 | [9] 0.089 | dasatinib -0.169 | [10] -0.084 | [2] 0.077 | [3] 0.011 | tipifarnib -0.043 | mubritinib 0.022 | [4] -0.111 | [6] -0.061 | entinostat 0.034 | vorinostat 0.108 | citarinostat 0.038 | silmitasertib -0.04 | [7] 0.004 | [8] -0.019
active: [11] 0.238 | [5] -0.314

PNN (UniProt Q9H307)
Sequence of UniProt Q9H307 (Q9H307 whole entry, looked up): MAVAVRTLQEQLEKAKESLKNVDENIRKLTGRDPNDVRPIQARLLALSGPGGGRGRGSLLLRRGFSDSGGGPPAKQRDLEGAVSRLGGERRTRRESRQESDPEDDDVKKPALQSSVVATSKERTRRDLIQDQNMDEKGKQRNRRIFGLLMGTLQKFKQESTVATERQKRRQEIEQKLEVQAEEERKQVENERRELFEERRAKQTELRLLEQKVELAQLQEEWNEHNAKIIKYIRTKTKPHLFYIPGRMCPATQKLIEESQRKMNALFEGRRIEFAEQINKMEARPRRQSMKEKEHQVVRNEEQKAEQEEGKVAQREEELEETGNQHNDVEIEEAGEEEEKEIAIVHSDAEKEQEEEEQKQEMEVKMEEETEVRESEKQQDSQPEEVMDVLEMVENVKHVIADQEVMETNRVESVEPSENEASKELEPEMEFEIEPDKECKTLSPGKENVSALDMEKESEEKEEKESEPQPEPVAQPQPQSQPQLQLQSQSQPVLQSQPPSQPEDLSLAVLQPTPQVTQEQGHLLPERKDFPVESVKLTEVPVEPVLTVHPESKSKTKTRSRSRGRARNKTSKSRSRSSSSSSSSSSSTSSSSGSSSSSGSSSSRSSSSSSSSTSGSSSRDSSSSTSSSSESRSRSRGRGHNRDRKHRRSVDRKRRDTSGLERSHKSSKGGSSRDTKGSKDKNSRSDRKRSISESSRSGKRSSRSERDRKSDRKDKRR
inactive: bafetinib -0.08 | [1] -0.008 | nilotinib -0.028 | dasatinib 0.062 | [10] -0.039 | [2] 0.028 | [3] 0.231 | tipifarnib 0.255 | mubritinib -0.098 | [11] -0.018 | [4] -0.24 | [5] 0.053 | entinostat 0.021 | vorinostat 0.045 | citarinostat -0.077 | silmitasertib -0.124 | [7] 0.106
active: [9] -0.344 | [8] -0.446

PRKD2 isoform 3 (UniProt Q9BZL6)
active: [9] -0.698 | [11] -0.515
inactive: bafetinib -0.16 | [1] 0.045 | nilotinib -0.204 | dasatinib -0.139 | [10] -0.145 | [2] 0.057 | [3] 0.045 | tipifarnib -0.123 | mubritinib 0.099 | [4] -0.217 | [5] -0.074 | [6] 0 | entinostat 0.331 | vorinostat 0.186 | silmitasertib 0.047 | [7] -0.014

PI4K2A (UniProt Q9BTU6)
inactive: bafetinib -0.127 | [1] -0.042 | nilotinib 0.004 | [9] 0.037 | dasatinib -0.011 | [10] 0.076 | [2] 0.002 | [3] 0.056 | tipifarnib 0.031 | mubritinib -0.006 | [11] 0.033 | [4] 0.204 | [5] -0.152 | [6] -0.05 | entinostat -0.013 | vorinostat 0.039 | citarinostat 0.072 | silmitasertib -0.012 | [7] -0.05 | [8] 0.003

PCID2 (UniProt Q5JVF3)
inactive: bafetinib 0.07 | [1] 0.078 | nilotinib -0.013 | [9] -0.061 | dasatinib -0.254 | [10] -0.02 | [2] 0.038 | [3] -0.036 | tipifarnib -0.071 | mubritinib 0.109 | [11] -0.019 | [5] -0.103 | [6] 0.06 | entinostat 0.12 | vorinostat 0.199 | citarinostat -0.004 | silmitasertib 0.038 | [7] -0.15 | [8] 0.062

PRKD3 (UniProt O94806)
Sequence of UniProt O94806 (O94806 whole entry, looked up): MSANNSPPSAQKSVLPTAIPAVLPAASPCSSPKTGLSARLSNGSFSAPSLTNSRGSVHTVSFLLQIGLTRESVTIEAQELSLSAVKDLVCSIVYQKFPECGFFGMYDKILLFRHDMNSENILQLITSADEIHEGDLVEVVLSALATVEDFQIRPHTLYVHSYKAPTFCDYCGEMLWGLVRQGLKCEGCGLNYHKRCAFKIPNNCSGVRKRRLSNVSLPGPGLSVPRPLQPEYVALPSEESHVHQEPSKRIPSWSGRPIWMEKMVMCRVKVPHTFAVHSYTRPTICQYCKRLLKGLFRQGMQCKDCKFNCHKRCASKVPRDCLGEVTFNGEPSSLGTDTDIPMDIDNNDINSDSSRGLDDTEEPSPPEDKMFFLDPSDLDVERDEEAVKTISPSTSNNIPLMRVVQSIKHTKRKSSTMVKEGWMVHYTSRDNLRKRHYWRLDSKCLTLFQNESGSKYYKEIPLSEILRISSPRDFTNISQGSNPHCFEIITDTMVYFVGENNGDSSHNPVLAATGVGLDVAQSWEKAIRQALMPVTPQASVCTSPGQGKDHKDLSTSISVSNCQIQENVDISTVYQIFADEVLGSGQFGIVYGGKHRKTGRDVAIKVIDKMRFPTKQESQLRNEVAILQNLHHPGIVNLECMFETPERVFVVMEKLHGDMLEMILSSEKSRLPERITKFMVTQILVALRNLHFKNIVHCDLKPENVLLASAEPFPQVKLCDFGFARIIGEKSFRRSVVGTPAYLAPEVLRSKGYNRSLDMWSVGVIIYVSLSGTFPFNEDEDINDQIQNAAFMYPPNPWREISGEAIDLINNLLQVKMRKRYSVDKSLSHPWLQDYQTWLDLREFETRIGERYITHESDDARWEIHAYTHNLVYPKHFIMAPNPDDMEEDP
inactive: bafetinib -0.011 | [1] -0.231 | dasatinib -0.258 | [2] -0.079 | [3] 0.006 | mubritinib -0.062 | [11] -0.565 | [4] -0.263 | [5] -0.285 | [6] -0.213 | entinostat 0.34 | vorinostat 0.096 | silmitasertib 0.021
